An excerpt weighted towards active compounds, which were near 12% of everything screened.
HP1b binding inh = inhibitors of HP1-beta chromodomain binding to methylated histone tails. AlphaScreen HP1-beta / biotin-H3K9me3 peptide binding. Potency, µM (doses to about 114 µM), actives largely listed as inhibitors. hit rate 0.56% among 390,000; further: nearly all actives have a fitted effect of over 70% in size
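AlphaScreen: HP1-beta (50 nM) preformed 30 min with biotin-H3(1-18)K9me3 peptide (50 nM) in PBS pH 7.4, 0.01% Tween-20. Compound added for 30 min at RT, then streptavidin donor/nickel chelate acceptor beads (10 ug/mL) for 30 min.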
L3MBTL1 block = L3MBTL1 (human) inhibition; AlphaScreen L3MBTL1–H3K9me1 peptide binding; Potency, µM (top dose mostly 57.1 µM), hits mostly inhibitors; hit rate 0.66% among 230,000; further: nearly all actives have a fitted effect of over 60% in size
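AlphaScreen proximity signal between nickel-chelate acceptor and streptavidin donor beads (final 10 ug/mL) reports binding of 50 nM L3MBTL1 to 75 nM biotin-H3 K9me1 peptide; complex incubated with compounds 30 min at room temperature; cefsulodin titration as control.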
JMJD2A Tudor inh = inhibitors of human JMJD2A Tudor domain; Potency, µM (doses to about 114 µM), hits mostly inhibitors; AlphaScreen JMJD2A-Tudor / H3K4me3 peptide binding; AID 504339; hit rate 4.4% among 390,000; further: nearly all actives have a fitted effect of over 50% in size
Target sequence (O75164 whole entry, looked up, the tested form may be a part): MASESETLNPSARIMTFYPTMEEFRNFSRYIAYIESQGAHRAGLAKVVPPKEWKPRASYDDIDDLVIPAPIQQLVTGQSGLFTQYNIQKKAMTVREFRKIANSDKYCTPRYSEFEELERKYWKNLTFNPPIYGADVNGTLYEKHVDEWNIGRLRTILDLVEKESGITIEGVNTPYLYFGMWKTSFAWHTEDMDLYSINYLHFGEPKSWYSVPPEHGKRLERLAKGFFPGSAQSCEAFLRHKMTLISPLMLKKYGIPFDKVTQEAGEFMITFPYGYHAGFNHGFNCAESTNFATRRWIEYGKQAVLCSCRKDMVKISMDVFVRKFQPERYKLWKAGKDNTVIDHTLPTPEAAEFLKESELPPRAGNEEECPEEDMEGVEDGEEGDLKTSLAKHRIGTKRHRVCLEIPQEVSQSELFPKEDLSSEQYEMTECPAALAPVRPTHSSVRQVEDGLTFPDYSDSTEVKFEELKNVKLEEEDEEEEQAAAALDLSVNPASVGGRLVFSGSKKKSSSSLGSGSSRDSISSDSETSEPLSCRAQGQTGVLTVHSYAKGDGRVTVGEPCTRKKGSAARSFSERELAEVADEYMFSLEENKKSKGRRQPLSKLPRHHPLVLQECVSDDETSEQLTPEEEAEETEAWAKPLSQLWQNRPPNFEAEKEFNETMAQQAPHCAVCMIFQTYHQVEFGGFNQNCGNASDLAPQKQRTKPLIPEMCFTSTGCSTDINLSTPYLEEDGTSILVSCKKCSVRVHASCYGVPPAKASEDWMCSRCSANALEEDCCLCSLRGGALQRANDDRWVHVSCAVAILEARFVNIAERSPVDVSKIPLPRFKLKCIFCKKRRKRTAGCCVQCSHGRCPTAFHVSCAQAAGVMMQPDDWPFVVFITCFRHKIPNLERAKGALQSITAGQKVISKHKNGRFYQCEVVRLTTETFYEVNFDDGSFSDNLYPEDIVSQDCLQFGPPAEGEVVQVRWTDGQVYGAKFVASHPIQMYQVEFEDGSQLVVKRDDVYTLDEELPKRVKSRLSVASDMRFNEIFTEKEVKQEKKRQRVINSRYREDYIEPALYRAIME
G9a block = blocks human histone lysine methyltransferase G9a; G9a H3K9 monomethylation, AlphaScreen, 2 h; hit rate 8.8% among 350,000; Potency, µM (series often up to 102 µM), most hits filed as inhibitors; AID 504332; further: nearly all actives have a fitted effect of over 75% in size
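Compounds were preincubated with 20 nM G9a for 15 min, after which biotinylated H3K9 peptide (500 nM) and SAM (20 uM) started a 2 h room-temperature reaction. Monomethylated product was quantified by antibody-based AlphaScreen chemiluminescence.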
BAZ2B block = inhibitors of human BAZ2B bromodomain; Q9UIF8; hit rate 4.4% among 360,000; AID 504333; Potency, µM (doses to about 114 µM), most hits filed as inhibitors; AlphaScreen BAZ2B-H3K14Ac peptide displacement; further: nearly all actives have a fitted effect of over 60% in size
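Protein-peptide AlphaScreen: BAZ2B 50 nM, b-H3K14Ac 50 nM, 1x PBS pH 7.4 + 0.01% Tween-20. Preincubation 30 min RT; cpd 30 min RT (top 110 uM); beads 20 min RT, light-protected.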
Sfp PPTase inh = blocks B. subtilis Sfp PPTase activity. Biochemical Sfp PPTase activity, qHTS. Potency, µM, hits mostly inhibitors. hit rate 3.5% among 310,000. AID 1490;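 further: the enzyme is Sfp with the accession as filed and its product quenches rhodamine fluorescence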
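Sfp 15 nM + cpd, 15 min RT; start w/ rhodamine-CoA 5 uM, BHQ-2-YbbR 12.5 uM (final); 50 mM Hepes pH 7.6, 10 mM MgCl2, 0.01% NP-40, 0.01% BSA; read 525/598 nm at 0 and 30 min.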
Large screens that a line does not name were inactive. The call rests on the fitted dose curve; in most records, active means well fitted curve in the direction sought with a large enough effect; inconclusive means small, poorly fitted or top-dose-only effect, or another doubt; inactive means no such curve, though single readings can be large; an effect the other way counts as inactive or inconclusive.

Cc1ccc(Nc2nc(C(N)=O)c(NC(=O)c3ccccc3Br)s2)cc1	none (no result: L3MBTL1 block, Sfp PPTase inh)
CC(OC(=O)c1ccc(Cl)c(S(=O)(=O)N2CCOCC2)c1)C(=O)NC1CCCCC1C (stereo not given)	none (no result: L3MBTL1 block)
c1ccc2c(C3=NNC(=NC4CCCCC4)SC3)c[nH]c2c1	JMJD2A Tudor inh inconclusive, G9a block inconclusive, BAZ2B block inconclusive
O=C(CN1CCCN(S(=O)(=O)c2ccc(F)cc2)CC1)Nc1c(Cl)cccc1Cl	none (no result: L3MBTL1 block)
CCOC(=O)/C=C/C(=O)Nc1cc(S(=O)(=O)Nc2ccc(OC)cc2)ccc1N1CCOCC1	G9a block 45µM (no result: Sfp PPTase inh)
COc1ccc(S(=O)(=O)NCC(c2cccnc2)N2CCN(c3ccccc3)CC2)cc1C (stereo not given)	JMJD2A Tudor inh inconclusive, G9a block 50µM, BAZ2B block inconclusive (no result: L3MBTL1 block)
COc1ccccc1NC(=O)C(Cc1ccccc1)NS(=O)(=O)c1cccc2nsnc12 (stereo not given)	JMJD2A Tudor inh inconclusive (no result: L3MBTL1 block, BAZ2B block, Sfp PPTase inh)
CC1(C)CC(=O)C2=C(C1)N(c1cccnc1)C(N)=C(C#N)C2c1cccs1 (stereo not given)	Sfp PPTase inh inconclusive
CC1CCCC(C)N1CC(O)COCC1COc2ccccc2O1 (stereo not given)	none
Cc1ccc(Cl)cc1N1CCN(C(=O)c2c(C)oc3ncnc(N4CCCCC4)c23)CC1	JMJD2A Tudor inh inconclusive, G9a block inconclusive (no result: L3MBTL1 block, Sfp PPTase inh)
Cn1nc(-c2ccc(Cl)cc2)c2cc(C(=O)NCCN3CCOCC3)sc21	G9a block 70.8µM (no result: L3MBTL1 block)
Nc1c(C(=O)O)sc2nc(-c3ccc(F)cc3)cc(-c3ccccc3)c12	G9a block inconclusive, Sfp PPTase inh 50.1µM (no result: L3MBTL1 block)
COC(=O)c1ccc(NS(=O)(=O)c2ccc3c(c2)n(C)c(=O)n3C)cc1	BAZ2B block inconclusive
Cn1c(SCC(=O)Nc2ccc(Cl)cn2)nnc1C1CC1	none (no result: L3MBTL1 block)
O=C(O)/C=C/C(=O)Nc1ccccc1-c1ccccc1	Sfp PPTase inh 32µM
O=C(O)CCCCCN1C(=O)C(O)=C(C(=O)/C=C/c2ccccc2)C1c1cccc([N+](=O)[O-])c1 (stereo not given)	G9a block 45µM, BAZ2B block inconclusive
CN(C)c1cccc(C(=O)NCc2ccccc2Cl)c1	JMJD2A Tudor inh inconclusive, BAZ2B block 50µM
Cc1cc(C(F)(F)F)nn1Cc1n[nH]c(=S)n1-c1ccc(Cl)cc1	G9a block 1.58µM (no result: L3MBTL1 block)
CCOC(=O)C1CCN(C(=O)c2ccc3c(c2)N=C(CC)c2cc(C)ccc2S3)CC1	JMJD2A Tudor inh inconclusive, G9a block inconclusive (no result: L3MBTL1 block, Sfp PPTase inh)
CCc1ccc2[nH]c(=O)c(CN(Cc3ccc(OC)cc3)Cc3nnnn3CCOC)cc2c1	G9a block inconclusive, Sfp PPTase inh 13µM
CCOc1ccc(CC(=O)NCCc2cnc[nH]2)cc1	none (no result: L3MBTL1 block)
COc1ccccc1-c1noc(-c2ccc(NCc3cccnc3)c([N+](=O)[O-])c2)n1	none (no result: L3MBTL1 block, Sfp PPTase inh)
COCCNC(=O)c1cc(S(=O)(=O)N(C)c2ccccc2OC)ccc1C	G9a block 28µM
COc1ccc(NC(=O)COc2cc(C)cc(C)c2)cc1S(=O)(=O)N1CCCCC1	none (no result: Sfp PPTase inh)
CCN1C(=O)[C@H]2[C@H]3[C@H](O)[C@H](O)C/C(=N/OCc4ccccc4)[C@@H]3CC[C@@H]2C1=O	none (no result: HP1b binding inh, L3MBTL1 block, JMJD2A Tudor inh, G9a block, BAZ2B block)
CN(Cc1cccs1)CC(O)COCc1ccco1 (stereo not given)	G9a block 45µM
O=[N+]([O-])c1ccc(/C([O-])=C(/C(=S)NCc2ccco2)[n+]2ccccc2)cc1	L3MBTL1 block inconclusive, G9a block 35µM, BAZ2B block inconclusive, Sfp PPTase inh 8.9µM
CC1Cc2cc(/C(O)=C3/C(=O)C(=O)N(CCCn4ccnc4)C3c3ccc(F)cc3)ccc2O1 (stereo not given)	G9a block 45µM (no result: L3MBTL1 block)
CCN(CC)CCN1C(=O)C(=O)/C(=C(/O)c2ccc3c(c2)CC(C)O3)C1c1ccc(OC)cc1 (stereo not given)	JMJD2A Tudor inh inconclusive, G9a block 50µM
O=C1N=c2ccc(Br)cc2=C1c1sc(=S)n(NS(=O)(=O)c2ccccc2)c1O	HP1b binding inh inconclusive, JMJD2A Tudor inh 50.1µM, G9a block 15.8µM, BAZ2B block 20µM, Sfp PPTase inh inconclusive
Cc1ccc(NC(=S)NNC(=O)c2ccc(N3CCOCC3)c([N+](=O)[O-])c2)cc1Cl	HP1b binding inh inconclusive, JMJD2A Tudor inh 25µM, G9a block 22µM, BAZ2B block inconclusive
Oc1sc(C=Nc2ccccc2)c2ccccc12	Sfp PPTase inh 45µM
CCOc1cc2c(cc1OCC)C(CC(=O)O)N(C(=O)Nc1ccc(Br)c(C)c1)CC2 (stereo not given)	G9a block inconclusive (no result: L3MBTL1 block, Sfp PPTase inh)
CCCCn1c(N)c(N(CC(C)C)C(=O)Cc2ccc3c(c2)OCCO3)c(=O)[nH]c1=O	G9a block 50.1µM (no result: Sfp PPTase inh)

Screens from PubChem.
